Experimental data from PubChem BioAssay AID504773 (Broad Institute, 2011).
Measured potencies and affinities stand elsewhere. Activity calls are given as the source filed them.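 The calls were made as follows: active = polarization signal falls with dose and the fitted half-maximal concentration is at or below ten times the sample's top valid dose; inconclusive = flat curve at 30 to 70% inhibition, or poor fit; inactive = signal rises, flat within 30%, or potency beyond limit.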

target: Golgi-associated PDZ and coiled-coil motif-containing protein (Homo sapiens) (UniProt Q9HD26); assay: CAL PDZ peptide-binding inhibitors, dose response, biochemical, fluorescence polarization, Cerulean-tagged CAL PDZ, cherry-picks (AID 504773); conditions: 1 h; series mostly up to 50 µM

outcome, inactive:
O=C(NCC1CCCO1)c1cn(-c2ccccc2)nc1-c1ccc(F)cc1 (configuration not stated)
COc1cc(C2NC(=O)NC(C)=C2C(=O)OC2CCCCC2)cc(Br)c1O (configuration not stated)
COc1ccc(CC(=O)NNC(=O)CCc2ccccc2)cc1OC
Cc1cccc(NC(=O)Cn2cnc3c(oc4ccccc43)c2=O)c1C
O=C(Nc1ccc(Cl)cc1)c1ccc(CN2CCc3ccccc3C2)cc1
CCOC(=O)Cn1ncn(-c2ccc(OC(F)(F)F)cc2)c1=O
Cc1ccc(F)cc1N=Cc1c(O)c2ccccc2oc1=O
COc1cc(S(=O)(=O)n2nc(C)cc2C)ccc1Cl
Cc1ccc(C)c(N(CC(=O)NC(C)(C)C)C(=O)CCC(=O)Nc2nccs2)c1
CN(CC1CCCO1)S(=O)(=O)c1ccc(C(=O)Nc2ccc([N+](=O)[O-])cc2)cc1 (configuration not stated)
Cc1cc(C)nc(CCNC(=O)c2cc(COc3c(C)cccc3C)on2)n1
CCCCNC(=O)c1ccc(-n2c(=S)[nH]c3ccccc3c2=O)cc1
O=C(NNC(=O)c1c(F)cccc1F)c1sccc1-n1cccc1
c1ccc(CNc2nc(NCc3ccccc3)c3ccccc3n2)cc1
Cc1ccnc(SCC(=O)N2CCC(C(N)=O)CC2)n1
COc1cccc(NC(=O)N2CCCCCC2)c1
O=C(NNC(=S)NC(=O)c1ccc(Br)cc1)c1ccc([N+](=O)[O-])cc1
COc1ccc(S(=O)(=O)N2CCOCC2)cc1NC(=O)CN1CCCCCC1
O=C1c2ccccc2C(=O)N1CSc1nnnn1-c1ccccc1
COCCN(Cc1nc(C(c2ccccc2)c2ccccc2)no1)C(C)C
CCN1C(=O)CS/C1=N\S(=O)(=O)c1ccc(Cl)cc1
O=C(NCC(=O)N1CCC(N2CCCCC2)CC1)C1CCCCC1
COc1ccc(/C=C/C(=O)Nc2ccc3nc4n(c(=O)c3c2)CCCC4)cc1OC
Cc1ccc(S(=O)(=O)N2CCN(C(=O)c3ccccn3)CC2)cc1
Cc1nc(Cl)sc1C(=O)Nc1cc(F)cc(F)c1
CCOC(=O)N1CCN(Cc2nc3c(c(=O)n(C)c(=O)n3C)n2Cc2cccc(C)c2)CC1
CCOC(=O)c1nc(NCCc2ccccc2)sc1C
CN(C(=O)CC1C(=O)NCCN1CC(c1ccccc1)c1ccccc1)C(C1CC1)C1CC1 (configuration not stated)
CN(C)/N=C1\CCS(=O)(=O)c2sccc21
Oc1ccc(/C=N\Nc2nncc(-c3ccccc3)n2)cc1
CC1CCC(NC(=O)c2ccc3c(c2)S(=O)(=O)c2ccccc2C3=O)CC1 (configuration not stated)
CC1(C2CC2)NC(=O)N(CC(=O)NCC(=O)Nc2ccc(F)c(F)c2F)C1=O (configuration not stated)
O=C(NCCc1cnc[nH]1)c1cccs1
Cc1cc(C)c(OCC(=O)OC(C)C(=O)NC2CC2)c(C)c1 (configuration not stated)
CC1=NN(C(N)=S)C(=O)C1N=Nc1ccc(Cl)cc1 (configuration not stated)
COc1ccc(C(=O)Nc2ccc(S(=O)(=O)N3CCCC3)cc2)cc1[N+](=O)[O-]
CCN(CC)CCC(=O)N1c2ccccc2CCc2ccc(NC(=O)OC(C)C)cc21
